PubChem BioAssay (Tox21)
A number with no mark means an inactive call. Activity calls are given as the source filed them. Calls come from the whole dose curve; as a rule, active = well fitted curve in the direction sought with a large enough effect in the repeat runs; inconclusive = weak or mixed curves; inactive = flat fitted curve, though single readings scatter.

Assay: qHTS assay to test for compound auto fluorescence at 460 nm (blue) in HepG2 cell free culture (AID 720685)
Settings: Cell-free culture medium, blue autofluorescence 405/460 nm; series mostly up to 91.3 µM
Text: U.S. Tox21 Program National Center for Advancing Translational Sciences [NCATS] NIH Chemical Genomics Center [NCGC] U.S. Environmental Protection Agency [EPA] National Institutes of Environmental Health Sciences [NIEHS] National Toxicology Program [NTP] U.S. Food and Drug Administration [FDA] Tox21 Assay Overview: Compound auto fluorescence often interferes with screening of the compound library against various biological targets and signaling pathways. Some of these compounds may have fluorophoric properties. Such properties may interfere with the assay outputs resulting in false positives and/or negatives. To decrease such complications and ensure the compound activities are relevant in terms of biological response, the Tox21 10K compound library was screened for auto fluorescence. From the fluorophores used as reporter signals in our screening assays, the auto fluorescence equivalencies of compounds against three fluorophores have been evaluated: Triamterene, Fluorescein and Rose Bengal sodium for blue, green and red fluorescence, respectively. The fluorescence intensities were measured using Excitation/Emission wavelengths at 405/460nm, 485/535nm and 540/590nm for blue, green and red labels, respectively. This assay includes the blue fluorescence data.
Tox21 Assay Protocol Summary: 5 uL of culture medium (MEM containing 10% FBS) per well was dispensed into black wall/clear bottom 1536-well plates using a Multidrop Combi Dispenser (ThermoFisher Scientific, Waltham, MA). After 23 nL compound or DMSO vehicle was transferred into assay plate by a pintool work station (Kalypsys, San Diego, CA), fluorescence intensities in the assay plates were measured by an Envision (PerkinElmer, Shelton, CT) plate reader using three labels for measuring blue, green and red fluorescence at […] 460, 535 and 590nm respectively.
% is set by controls: 0 for no effect and ±100 for the full control effect.

Q: For `CCC[Si](OC)(OC)OC`, which outcome is on record?
A: inactive

Q: For `C=CC(O)CCCCC` (stereo not given), which outcome is on record?
A: inactive

Q: With `Cc1cc(N)n(-c2ccccc2)n1` as the compound, how does the outcome read?
A: inactive

Q: For `CCCC1CCOC(C)S1` (stereo not given), which outcome is on record?
A: inactive

Q: With `CC(C)(C)N` as the compound, how does the outcome read?
A: inactive

Q: With `CCCCCCCCCCCCCCCCCCCl` as the compound, how does the fluorescence, % of fluorescent control read?
A: -0.0175% [at 3.72 µM]

Q: With `O=Cc1ccc(Cl)c([N+](=O)[O-])c1` as the compound, how does the outcome read?
A: inactive

Q: With `CC(=O)Oc1cccc2c1C(=O)c1c(OC(C)=O)cc(C(=O)O)cc1C2=O` as the compound, how does the outcome read?
A: inactive

Q: Which outcome does the source give for `COC(=O)Cc1cccc2ccccc12` here?
A: inactive

Q: For `Cc1ccccc1CCO`, which outcome is on record?
A: inactive

Q: With `CC(=O)Nc1ccccc1O` as the compound, how does the outcome read?
A: inactive

Q: With `O=C(Cl)c1cc(Cl)cc(Cl)c1` as the compound, how does the outcome read?
A: inactive

Q: Which outcome does the source give for `C1CCN(CN2CCCCC2)CC1` here?
A: inactive

Q: With `CC(=O)Nc1ccn(C2COC(COC(=O)c3ccccc3)O2)c(=O)n1` (stereo not given) as the compound, how does the outcome read?
A: inactive

Q: For `Nc1ccc(F)cc1F`, which outcome is on record?
A: inactive

Q: Which outcome does the source give for `CCC(CC)C(=O)O` here?
A: inactive

Q: Which outcome does the source give for `CC1=CC(=C(c2ccc(N)cc2)c2ccc(N)cc2)C=CC1=N` here?
A: inactive

Q: With `O=C(O)CNc1ccccc1` as the compound, how does the outcome read?
A: inactive

Q: Which outcome does the source give for `CC(C)(O)C(=O)O` here?
A: inactive

Q: With `CCC(=O)O[C@@H]1C[C@H]2CC[C@]1(C)C2(C)C` as the compound, how does the outcome read?
A: inactive

Q: With `CO[C@@H]1[C@@H](O[C@@H]2O[C@H](C)[C@@H](O[C@H]3C[C@@](C)(O)[C@@H](O)[C@H](C)O3)[C@H](N(C)C)[C@H]2O)[C@@H](CC=O)C[C@@H](C)[C@@H](O[C@@H]2CC[C@H](N(C)C)[C@@H](C)O2)/C=C/C=C/C[C@@H](C)OC(=O)C[C@H]1OC(C)=O` as the compound, how does the outcome read?
A: inactive

Q: With `Nc1ccccc1Nc1ccccc1` as the compound, how does the outcome read?
A: inactive

Q: With `Clc1ccccc1-c1nc(-c2ccncc2)no1` as the compound, how does the outcome read?
A: inactive

Q: Which outcome does the source give for `O=S(=O)(O)c1cc(Cl)c(Cl)cc1Cl` here?
A: inactive

Q: For `Oc1ccc(CCNCCCCCCNCCc2ccccc2)cc1O`, which outcome is on record?
A: inactive

Q: With `CCCCCCCCOCCCN` as the compound, how does the outcome read?
A: inactive

Q: Which outcome does the source give for `CCCC(=O)OCc1ccccc1` here?
A: inactive

Q: With `O=C(O)c1cc(C(=O)O)cc([N+](=O)[O-])c1` as the compound, how does the outcome read?
A: inactive

Q: With `CC(=O)c1ccc(Cl)c(Cl)c1Cl` as the compound, how does the outcome read?
A: inactive

Q: With `CC1(C)CC(=O)CC(C)(C)N1` as the compound, how does the outcome read?
A: inactive

Q: For `NC(=O)c1ccccc1C(N)=O`, which outcome is on record?
A: inactive

Q: With `COc1cc(C)c(Cc2cnc(N)nc2N)cc1OC` as the compound, how does the outcome read?
A: inactive

Q: Which outcome does the source give for `CC(C)CCCCCOC(=O)CS` here?
A: inactive

Q: For `CCCCCCCCCCCC(=O)OCC`, which outcome is on record?
A: inactive

Q: Which outcome does the source give for `CC[C@H](NC(C)C)[C@H](O)c1ccc(O)c2[nH]c(=O)ccc12` here?
A: inactive

Q: For `CCC1=C(C)CN(C(=O)NCCc2ccc(S(=O)(=O)NC(=O)NC3CCC(C)CC3)cc2)C1=O` (stereo not given), which outcome is on record?
A: inactive

Q: Which outcome does the source give for `Cc1cc(SC2=C(O)C[C@@](CCc3ccc(N)cc3)(C(C)C)OC2=O)c(C(C)(C)C)cc1CO` here?
A: inactive

Q: With `CCCCOc1ccc(N)cc1` as the compound, how does the outcome read?
A: inactive

Q: For `Cc1cccc(C)c1NC(=O)CN1CCCC1`, which outcome is on record?
A: inactive

Q: With `N#Cc1ccc(CC(=O)c2cccc(C(F)(F)F)c2)cc1` as the compound, how does the outcome read?
A: inactive
